Inconclusive results are not listed. Unmarked numbers belong to inactive results. Active and inactive are the calls of the source. The call rests on the fitted dose curve; in most records, active means well fitted curve in the direction sought with a large enough effect; inconclusive means small, poorly fitted or top-dose-only effect, or another doubt; inactive means no such curve, though single readings can be large or run the other way.
assay: qHTS of small molecules that selectively kill Giardia lamblia: GS isolate Assay for SAR; conditions: Giardia lamblia GS isolate viability; series mostly up to 38.3 µM; activity change, negative = inhibition: at the top concentration
Description: Giardia lamblia is a human pathogen afflicting impoverished nations, and the most common cause of outbreaks of diarrhea in the United States. Giardia has been classified by the CDC as a category B bioterrorism organism. The favored anti giardiasis drugs in the US are metronidazole or tinidazole, compounds that have undesirable side effects. Moreover, increasing resistance to these drug regimens and recurrence remains a concern. It is thus clear that alternative drug treatments are needed.
In collaboration with the University of Maryland (College Park), a bioluminescence Giardia viability assay based on the trophozoites' ATP content was developed. This assay is suitable for high throughput screening, and miniaturized the assay for compound screening in 1536-well plates. The Molecular Libraries Small Molecule Repository (MLSMR) was screened against this assay to find compounds that selectively kill Giardia trophozoites (AID 540267). Selected compounds were re-acquired to confirm their trophozoite toxicity activity (AID 588397) and lead chemotypes were identified for medicinal chemistry optimization. The data herein is the result of the first round of SAR for this project. Decrease in luminescence signal indicative of tropozoite growth inhibition (inhibitors) is the desired outcome for this assay.
NIH Chemical Genomics Center [NCGC]
NIH Molecular Libraries Probe Centers Network [MLPCN]
Assay Submitter (PI): Osnat Herzberg, University of Maryland, College Park, MD.
Giardia assay media was dispensed to an assay plate at 2 ul / well volume. Twenty-three nanoliter / well compounds were pinned into the plates using the Kalypsys robotic system. Giardia trophozoites were dispensed into the well at a concentration of 100 cells / well and incubated anaerobically at 37C for 48 hours. After compound incubation, 4 ul/ well ATPLite 1-Step luminescence assay detection reagent was and the plates were incubated at room temperature. After 30 min of incubation with the detection reagent, luminescence signal was obtained using the PerkinElmer ViewLux plate reader. Data was then processed and normalized to both positive and negative controls. Biosafety level 2 laboratory practices were observed throughout the duration of this screen.

Row | SMILES | activity change, negative = inhibition | outcome
1 | COc1ccnc(NC(=S)N2CCN(c3ccc(Cl)cc3Cl)CC2)c1 | -24.1% | –
2 | COc1ccnc(NC(=S)N2CCN(c3ncc(C(F)(F)F)cc3Cl)CC2)c1 | 15.5% [at 37.9 µM] | –
3 | Cc1ccnc(NC(=S)N2CCCc3ccc(C(F)(F)F)cc32)c1 | 25.8% [at 37.9 µM] | –
4 | Cc1ccnc(NC(=S)N[C@@H]2CCN(c3cccc(C(F)(F)F)c3)C2)c1 | 23% | –
5 | Cc1ccnc(NC(=S)Nc2cccc(C(F)(F)F)c2)c1 | 12.3% | –
6 | Cc1cc(C)nc(NC(=S)N2CC3CN(c4ccc(Cl)cc4C(F)(F)F)CC3C2)c1 (stereo unspecified) | -26.8% | –
7 | CSC(Cc1ccc(Cl)cc1)C(=O)Nc1ccc(Cl)cc1C(=O)O (stereo unspecified) | -22.2% | –
8 | FC(F)(F)c1cccc(N2CCN(C(=S)Nc3nccc4ccccc34)CC2)c1 | – | inactive
9 | Cc1ccnc(NC(=S)N2CCCN(c3cccc(C(F)(F)F)c3)CC2)c1 | -22.1% | –
10 | Cc1cc(C)nc(NC(=S)N2CCN(c3ncccc3C#N)CC2)c1 | 6.52% | –
11 | S=C(Nc1cc(Cl)ccn1)N1CCN(c2cccc(Cl)c2Cl)CC1 | 17% | –
12 | FC(F)(F)c1cc(N2CCN(C(=S)Nc3cc(Cl)ccn3)CC2)cc(C(F)(F)F)c1 | 7.15% | –
13 | FC(F)(F)c1cccc(N2CCN(C(=S)Nc3cc(C(F)(F)F)ccn3)CC2)c1 | 20.9% | –
14 | CC(Cc1ccccc1)C(=O)Nc1ccc(Cl)cc1C(=O)O (stereo unspecified) | -4.47% | –
15 | Cc1nc(CN(C)c2ncnc3ccc(-c4ccc5[nH]ncc5c4)cc23)cs1 | -56.4% | –
16 | Cc1cc(C)nc(NC(=S)N2CCN(c3ccc([N+](=O)[O-])cc3Cl)CC2)c1 | -33.6% | –
17 | Cc1ccnc(NC(=S)N2CCN(c3cccc(C(F)(F)F)c3)CC2)c1 | -32.4% [at 37.9 µM] | –
18 | Cc1ccnc(NC(=S)N2CC3CN(c4ncc(C(F)(F)F)cc4Cl)CC3C2)c1 (stereo unspecified) | -29.8% | –
19 | Cc1cc(C)nc(NC(=S)N2CCN(c3ccc(Cl)cc3C(F)(F)F)CC2)c1 | -7.54% [at 37.9 µM] | –
20 | COc1ccnc(NC(=S)N2CCN(c3cccc(Cl)c3Cl)CC2)c1 | -19.6% | –
21 | Cc1ccnc(N=C(N)N2CCN(c3cccc(C(F)(F)F)c3)CC2)c1 | -7.19% [at 37.9 µM] | –
22 | COc1cccc(NC(=S)N2CCN(c3ccc(Cl)c(Cl)c3)CC2)n1 | 14.5% | –
23 | COc1cccc(NC(=S)N2CCN(c3cc(Cl)cc(Cl)c3)CC2)n1 | 11.5% | –
24 | Cc1cc(C)nc(NC(=S)N2CCN(c3ccc(Cl)cc3Cl)CC2)c1 | -6.72% [at 37.9 µM] | –
25 | Cc1cc(C)nc(NC(=S)N2CCN(c3ccc(Cl)c(Cl)c3)CC2)c1 | -30.3% | –
26 | Cc1ccnc(NC(=S)N2CC3CN(c4cccc(C(F)(F)F)c4)CC3C2)c1 (stereo unspecified) | 17.6% | –

— PubChem BioAssay AID720676 (National Center for Advancing Translational Sciences (NCATS), 2013)
